# Targets with a hit are over-represented here; the source holds about 7,900 in all. About 0.6% of all pairs of compound and target were hits. A number with no mark means an inactive call.
# Assays:
# Test in all cases: log2 fold change, soluble protein after heating vs DMSO (PISA); higher = thermal stabilisation; K562 cells, 10 uM, 30 min; active = over 0.2 and 3.5 SD of the protein, either way, in both replicates (recomputed)
# [1] = compound: C#Cc1cccc(Nc2ncnc3cc(OCCOC)c(OCCOC)cc23)c1 [erlotinib]
# In short: (§1)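 K562 cells (2×10^6 cells/mL) were treated with 10 μM compound for 30 min, and aliquots were heated for 3 min over 48°C-58°C. Pooled aliquots were extracted in PBS with 0.5% NP-40 at 4°C, and the supernatant after 21,000xg for 90 min was measured by TMTpro 16plex LC-MS/MS with channel sums equalised. Reported thermal stability, relative to control samples and from duplicates, is a log2 fold change.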
# [2] = compound: C/C(=N\NC(=O)C1=CC(=CC=C1)S(=O)(=O)N2CCOCC2)/C3=C(C=CC(=C3)Cl)O
# In short: as §1
# [3] = compound: C1=CC(=C(C=C1Cl)C2=NC3=NC=CN=C3C(=N2)NC4=CC=NC=C4)F
# In short: as §1
# [4] = compound: C1=CC(=CC=C1C2=NC3=C(N2)C=C(C=C3)C(=O)N)OC4=CC=C(C=C4)Cl
# In short: as §1
# [5] = compound: C1=CC2=C(C=CC(=C2)/C=C\3/C(=O)NC(=NCC4=CC=CS4)S3)N=C1
# In short: as §1
# [6] = compound: C1=CC2=NC=CN=C2C=C1/C=C/3\C(=O)NC(=O)S3
# In short: as §1
# [7] = compound: C1=CC=C2C(=C1)C3=NNC4=CC=CC(=C43)C2=O
# In short: as §1
# [8] = compound: C1CCN(C1)C(=O)NC2=CC=CC(=C2)NC3=NC=C(C(=N3)NCCC4=CN=CN4)Br
# In short: as §1
# [9] = compound: C1CN(CCC1(CC2=CC=C(C=C2)Cl)N)C3=NC=NC4=C3C=CN4
# In short: as §1
# [10] = compound: C1COCCN1CCN2C3=CC=CC=C3N=C2NC(=O)C4=CC(=CC=C4)[N+](=O)[O-] [IRAK-1-4 Inhibitor I]
# In short: as §1
# [11] = compound: C=CC(=O)N1CCC[C@@H](n2nc(-c3ccc(Oc4ccccc4)cc3)c3c(N)ncnc32)C1 [ibrutinib]
# In short: as §1
# [12] = compound: CC(=O)c1cnc2ccc(-c3cc(Cl)c(O)c(Cl)c3)nc2c1N[C@H]1CC[C@H](CN(C)C)CC1
# In short: as §1
# [13] = compound: CC(C)(O)CC(=O)NCCn1ccc2ncnc(Nc3ccc(Oc4cccc(C(F)(F)F)c4)c(Cl)c3)c21
# In short: as §1
# [14] = compound: CC(C)C1=C2N=C(C=C(N2N=C1)NCC3=CC=CC=C3)NCCCCCCN
# In short: as §1
# [15] = compound: CC(C)N(C[C@H]1O[C@@H](n2cnc3c(N)ncnc32)[C@H](O)[C@@H]1O)[C@H]1C[C@@H](CCc2nc3cc(C(C)(C)C)ccc3[nH]2)C1 [pinometostat]
# In short: as §1
# [16] = compound: CC1=C(C(CC(=O)N1)C2=CC=C(C=C2)C(F)(F)F)C(=O)NC3=C(C=C4C(=C3)C=NN4)F
# In short: as §1
# [17] = compound: CC1=C(C2=C(C=C1)C(=O)C3=CC=CC=C3N2CCCN)C
# In short: as §1
# [18] = compound: C1=CC=C(C=C1)C2=NC(=C(N2)C3=CC=NC=C3)C4=CC(=C(C=C4)Cl)O
# In short: as §1
# [19] = compound: CC(C)(C)Cn1c(N)nc2ccc(-c3[nH]c(C(C)(C)C)nc3-c3ccc(F)cc3)nc21 [ralimetinib]
# In short: as §1
# [20] = compound: CC(C)C[C@@H](C=O)NC(=O)[C@H](CC(C)C)NC(=O)[C@H](CC(C)C)NC(=O)OCc1ccccc1
# In short: as §1
# Sequence of UniProt P35610 (P35610 whole entry, looked up): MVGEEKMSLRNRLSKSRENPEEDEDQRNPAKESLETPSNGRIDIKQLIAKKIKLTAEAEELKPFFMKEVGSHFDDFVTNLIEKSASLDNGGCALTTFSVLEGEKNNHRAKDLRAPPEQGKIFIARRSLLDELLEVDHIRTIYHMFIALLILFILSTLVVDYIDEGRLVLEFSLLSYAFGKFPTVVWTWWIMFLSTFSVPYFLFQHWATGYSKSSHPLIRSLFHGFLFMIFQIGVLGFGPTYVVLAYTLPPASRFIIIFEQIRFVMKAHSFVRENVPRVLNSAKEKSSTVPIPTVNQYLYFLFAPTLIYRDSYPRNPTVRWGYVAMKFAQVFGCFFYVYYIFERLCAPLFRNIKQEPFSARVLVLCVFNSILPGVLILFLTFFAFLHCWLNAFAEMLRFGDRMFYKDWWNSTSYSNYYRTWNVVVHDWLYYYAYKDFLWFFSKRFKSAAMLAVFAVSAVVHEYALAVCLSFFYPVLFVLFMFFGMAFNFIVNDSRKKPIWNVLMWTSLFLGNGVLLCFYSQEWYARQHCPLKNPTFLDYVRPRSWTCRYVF
# Sequence of UniProt Q9UL54 (Q9UL54 whole entry, looked up): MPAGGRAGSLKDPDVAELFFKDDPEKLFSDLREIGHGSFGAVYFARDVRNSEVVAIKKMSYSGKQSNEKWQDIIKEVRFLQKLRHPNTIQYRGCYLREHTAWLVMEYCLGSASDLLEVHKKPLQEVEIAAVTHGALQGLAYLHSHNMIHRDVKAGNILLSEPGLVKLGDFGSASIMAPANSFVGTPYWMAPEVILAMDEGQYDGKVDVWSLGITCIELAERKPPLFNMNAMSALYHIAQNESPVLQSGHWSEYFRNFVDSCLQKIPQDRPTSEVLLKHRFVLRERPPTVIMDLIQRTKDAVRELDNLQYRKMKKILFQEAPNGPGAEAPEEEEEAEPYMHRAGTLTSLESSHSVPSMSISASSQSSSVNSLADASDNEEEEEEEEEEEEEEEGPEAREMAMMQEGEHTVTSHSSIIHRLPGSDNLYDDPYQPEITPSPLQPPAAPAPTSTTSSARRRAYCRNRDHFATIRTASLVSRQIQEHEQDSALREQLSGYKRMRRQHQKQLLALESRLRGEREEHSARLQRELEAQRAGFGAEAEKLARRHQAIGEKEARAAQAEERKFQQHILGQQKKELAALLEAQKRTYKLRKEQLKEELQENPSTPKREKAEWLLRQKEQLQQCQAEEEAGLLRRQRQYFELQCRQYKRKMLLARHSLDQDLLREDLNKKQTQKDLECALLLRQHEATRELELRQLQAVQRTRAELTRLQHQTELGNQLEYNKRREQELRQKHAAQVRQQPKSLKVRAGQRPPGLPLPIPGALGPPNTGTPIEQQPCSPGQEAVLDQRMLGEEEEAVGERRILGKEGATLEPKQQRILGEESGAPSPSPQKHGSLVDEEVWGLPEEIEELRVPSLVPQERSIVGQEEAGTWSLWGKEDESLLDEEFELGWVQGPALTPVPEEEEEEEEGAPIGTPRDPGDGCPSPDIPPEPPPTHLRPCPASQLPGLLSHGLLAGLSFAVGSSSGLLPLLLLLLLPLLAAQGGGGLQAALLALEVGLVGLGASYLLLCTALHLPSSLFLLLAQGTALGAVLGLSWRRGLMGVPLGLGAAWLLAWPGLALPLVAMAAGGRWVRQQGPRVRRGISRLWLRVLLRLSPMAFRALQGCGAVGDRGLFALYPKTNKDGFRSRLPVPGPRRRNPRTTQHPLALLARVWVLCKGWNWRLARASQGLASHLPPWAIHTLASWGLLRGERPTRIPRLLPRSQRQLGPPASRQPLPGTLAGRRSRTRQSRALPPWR
# Sequence of UniProt Q969S0 (Q969S0 whole entry, looked up): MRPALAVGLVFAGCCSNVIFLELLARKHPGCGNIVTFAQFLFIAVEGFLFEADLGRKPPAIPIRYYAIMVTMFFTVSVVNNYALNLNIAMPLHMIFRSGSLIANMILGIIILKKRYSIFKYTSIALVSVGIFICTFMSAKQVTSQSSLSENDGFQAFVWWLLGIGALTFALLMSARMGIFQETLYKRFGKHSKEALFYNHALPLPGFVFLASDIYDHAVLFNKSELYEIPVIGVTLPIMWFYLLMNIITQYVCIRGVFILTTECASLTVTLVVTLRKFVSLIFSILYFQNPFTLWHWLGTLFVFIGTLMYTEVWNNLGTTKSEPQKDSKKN
# Sequence of UniProt Q9H5L6 (Q9H5L6 whole entry, looked up): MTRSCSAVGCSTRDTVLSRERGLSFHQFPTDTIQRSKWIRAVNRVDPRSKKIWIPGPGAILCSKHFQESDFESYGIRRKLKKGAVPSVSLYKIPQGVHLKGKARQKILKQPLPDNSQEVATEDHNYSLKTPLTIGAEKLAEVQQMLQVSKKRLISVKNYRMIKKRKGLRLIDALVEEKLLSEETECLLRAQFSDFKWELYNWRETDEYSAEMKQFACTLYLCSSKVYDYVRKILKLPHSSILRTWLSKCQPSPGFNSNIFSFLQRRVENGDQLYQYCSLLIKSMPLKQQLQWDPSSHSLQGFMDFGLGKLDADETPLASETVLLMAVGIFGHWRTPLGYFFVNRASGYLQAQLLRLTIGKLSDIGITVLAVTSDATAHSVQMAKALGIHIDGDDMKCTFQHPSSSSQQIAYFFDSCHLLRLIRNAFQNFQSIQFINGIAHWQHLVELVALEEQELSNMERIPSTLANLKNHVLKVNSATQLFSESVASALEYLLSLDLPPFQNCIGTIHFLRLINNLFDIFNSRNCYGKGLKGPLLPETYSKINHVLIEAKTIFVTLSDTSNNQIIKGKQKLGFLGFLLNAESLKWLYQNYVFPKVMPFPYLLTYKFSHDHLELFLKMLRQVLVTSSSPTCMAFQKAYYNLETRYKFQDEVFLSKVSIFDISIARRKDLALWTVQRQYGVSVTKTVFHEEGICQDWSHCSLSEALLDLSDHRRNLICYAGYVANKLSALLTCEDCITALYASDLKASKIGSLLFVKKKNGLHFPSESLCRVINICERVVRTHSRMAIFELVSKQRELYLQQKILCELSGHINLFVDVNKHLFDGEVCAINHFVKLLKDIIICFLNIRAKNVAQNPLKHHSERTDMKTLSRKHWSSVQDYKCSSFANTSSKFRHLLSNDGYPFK
# Sequence of UniProt Q92536 (Q92536 whole entry, looked up): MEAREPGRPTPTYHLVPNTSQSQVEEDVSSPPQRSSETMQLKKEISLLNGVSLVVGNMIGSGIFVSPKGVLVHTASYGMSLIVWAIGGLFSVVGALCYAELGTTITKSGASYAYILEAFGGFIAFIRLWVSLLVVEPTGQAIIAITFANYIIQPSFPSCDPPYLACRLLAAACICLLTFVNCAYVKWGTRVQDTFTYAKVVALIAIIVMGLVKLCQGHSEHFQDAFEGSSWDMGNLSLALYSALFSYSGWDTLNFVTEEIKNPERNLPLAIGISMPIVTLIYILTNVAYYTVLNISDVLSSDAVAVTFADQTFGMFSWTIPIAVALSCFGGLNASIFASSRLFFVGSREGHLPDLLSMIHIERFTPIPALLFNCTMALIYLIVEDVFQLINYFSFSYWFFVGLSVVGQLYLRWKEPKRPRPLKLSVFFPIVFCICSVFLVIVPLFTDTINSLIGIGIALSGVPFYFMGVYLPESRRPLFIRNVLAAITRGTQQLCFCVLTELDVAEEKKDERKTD
# Sequence of UniProt Q9Y5J6 (Q9Y5J6 whole entry, looked up): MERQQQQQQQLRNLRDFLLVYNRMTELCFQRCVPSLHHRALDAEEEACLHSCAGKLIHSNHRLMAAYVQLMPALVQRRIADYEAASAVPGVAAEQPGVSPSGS
# Sequence of UniProt Q9NVC3 (Q9NVC3 whole entry, looked up): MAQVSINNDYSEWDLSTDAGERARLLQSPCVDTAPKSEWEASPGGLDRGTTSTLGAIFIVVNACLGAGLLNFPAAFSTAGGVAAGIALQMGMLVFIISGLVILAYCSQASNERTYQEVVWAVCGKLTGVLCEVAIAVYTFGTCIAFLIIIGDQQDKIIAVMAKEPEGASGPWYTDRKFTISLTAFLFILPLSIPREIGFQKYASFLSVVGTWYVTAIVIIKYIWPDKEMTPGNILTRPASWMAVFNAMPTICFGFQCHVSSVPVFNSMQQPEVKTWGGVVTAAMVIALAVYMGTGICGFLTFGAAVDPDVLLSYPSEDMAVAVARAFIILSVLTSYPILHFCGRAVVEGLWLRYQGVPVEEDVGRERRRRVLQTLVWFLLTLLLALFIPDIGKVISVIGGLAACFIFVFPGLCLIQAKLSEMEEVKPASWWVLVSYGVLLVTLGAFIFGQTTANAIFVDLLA
# Sequence of UniProt O14975 (O14975 whole entry, looked up): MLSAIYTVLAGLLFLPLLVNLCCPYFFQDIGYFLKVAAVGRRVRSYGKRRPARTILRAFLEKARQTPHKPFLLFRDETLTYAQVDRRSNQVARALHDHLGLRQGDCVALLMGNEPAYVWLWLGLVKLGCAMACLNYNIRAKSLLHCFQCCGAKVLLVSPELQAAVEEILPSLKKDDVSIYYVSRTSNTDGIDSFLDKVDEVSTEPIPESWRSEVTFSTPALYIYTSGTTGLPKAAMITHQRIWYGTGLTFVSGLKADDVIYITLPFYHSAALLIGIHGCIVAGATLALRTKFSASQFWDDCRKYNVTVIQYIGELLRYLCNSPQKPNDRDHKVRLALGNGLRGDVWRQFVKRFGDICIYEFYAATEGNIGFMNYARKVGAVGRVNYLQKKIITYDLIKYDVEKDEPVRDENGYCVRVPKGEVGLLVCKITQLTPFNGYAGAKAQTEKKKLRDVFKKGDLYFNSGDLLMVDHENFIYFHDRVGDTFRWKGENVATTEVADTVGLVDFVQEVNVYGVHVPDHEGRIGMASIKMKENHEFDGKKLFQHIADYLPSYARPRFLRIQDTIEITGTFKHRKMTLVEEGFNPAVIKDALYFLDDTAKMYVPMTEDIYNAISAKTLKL
Target,log2 fold change [1],log2 fold change [2],log2 fold change [3],log2 fold change [4],log2 fold change [5],log2 fold change [6],log2 fold change [7],log2 fold change [8],log2 fold change [9],log2 fold change [10],log2 fold change [11],log2 fold change [12],log2 fold change [13],log2 fold change [14],log2 fold change [15],log2 fold change [16],log2 fold change [17],log2 fold change [18],log2 fold change [19],log2 fold change [20]
STK11IP (UniProt Q8N1F8),0.025,0.152,-0.079,-0.243,0.094,0.006,-0.062,0.042,-0.01,-0.248,0.027,-0.02,-0.131,-0.932 (active),0.168,0.1,-0.183,,,
SLC7A6 (UniProt Q92536),-0.051,0.232,-0.161,0.026,-0.001,0.034,-0.033,-0.004,0.135,-0.03,-0.032,-0.037,-0.301,0.142,-0.068,0.025,-0.02,0.008,-0.02,0.006
SLC38A7 (UniProt Q9NVC3),0.009,-0.003,0.071,0.058,0.024,0.088,0.006,0.011,0.097,0.035,0.073,0.092,-0.085,-0.751 (active),0.033,-0.009,0.007,0.441 (active),0.205,-0.024
TATDN2 (UniProt Q93075),0.071,-0.062,-0.016,-0.013,0.043,-0.052,0.003,-0.121,0.06,-0.006,0.072,-0.402 (active),0.102,0.058,0.047,-0.023,-0.218,,,
STRN (UniProt O43815),-0.03,0,0.033,0.013,-0.008,0.005,0.025,-0.124,0.053,0.029,0.073,-0.046,-0.023,0.03,-0.002,-0.037,0,0.213 (active),0.13,-0.066
SOAT1 (UniProt P35610),0.174,0.099,-0.034,-0.063,0.141,0.063,-0.038,0.001,0.026,0.1,-0.008,-0.031,-0.04,-0.014,-0.017,-0.041,0.053,0.074,0.031,0.303
STIM1 (UniProt Q13586),-0.015,0.01,0.043,0.014,0.039,-0.007,-0.067,-0.003,0.016,0.006,0.007,-0.06,-0.067,-0.33 (active),-0.011,0.006,0.067,-0.025,-0.036,0.034
SLC35B4 (UniProt Q969S0),-0.055,0.194,-0.033,0.105,0.085,0.024,-0.243,-0.015,-0.231,0.092,0.023,0.184,0.098,-0.02,-0.056,-0.055,0.059,,,
SP100 isoform 4 (UniProt P23497),0.011,0.044,0.037,0.022,-0.071,0.063,-0.05,-0.001,0.035,0.006,-0.012,0.074,0.011,-0.015,-0.035,0.029,-0.1,0.033,0.019,-0.07
SLC27A2 (UniProt O14975),0,0.057,0.054,0.032,0.101,0.005,0.018,-0.001,0.035,-0.039,0.144,-0.125,0.366 (active),0.015,0.01,-0.045,0.03,0.108,0.013,0.055
TIMM10B (UniProt Q9Y5J6),0.299,0.135,0.191,-0.189,0.216,0.048,0.543,-0.143,-0.051,,-0.008,-0.231,-0.07,-0.197,,0.017,0.089,0.042,0,-0.126
SYK (UniProt P43405),0.06,0.144,-0.019,0.038,0.031,-0.095,,-0.042,0.074,-0.192,0.056,-0.277,-0.1,0.128,0.19,,-0.425,0.131,0.241,0.048
SLC30A7 (UniProt Q8NEW0),-0.004,0.175,0.062,0.006,-0.086,0.077,0.004,0.016,0.132,0.035,0.063,0.032,-0.075,-0.186,-0.007,-0.058,0.06,0.109,-0.098,0.011
THAP9 (UniProt Q9H5L6),,-0.733 (active),,,0.163,-0.211,-0.057,,,0.07,0.002,-0.105,,,-0.035,0.027,,0.123,0.178,-0.025
TCOF1 isoform 3 (UniProt Q13428),0.062,,-0.193,-0.172,,,,0.101,0.012,,,,-0.095,-0.01,,,-0.642,-0.056,0.522,0.176
SP2 (UniProt Q02086),,0,,,0.229,,0.095,,,-0.126,,-0.472,,,0.212,,,,,
STK17B (UniProt O94768),0.128,,,0.072,,-0.169,,,,-0.12,-0.235,,,-0.262,0.033,,,,,
TM7SF2 (UniProt O76062),-0.012,,,-0.05,,,,,,,,,,-0.124,,-0.134,,-0.151,-0.106,-0.01
SMARCB1 (UniProt Q12824),,,,,,,,0.038,0.025,-0.082,,,,,0.179,,-0.031,,,
TAOK2 (UniProt Q9UL54),-0.043,,-0.019,0.156,,,,-0.014,0.029,-0.132,,,-0.041,0.083,0.031,-0.044,0.127,0.029,0.09,0.001
